Bioassay records deposited in PubChem BioAssay by National Center for Advancing Translational Sciences (NCATS).
Hits are enriched below; roughly 12% of the tested compounds scored in any of these assays.
Pf growth 96h: Primary qHTS for delayed death inhibitors of the malarial parasite plastid, 96 hour incubation. P. falciparum luciferase reporter growth, 96 h. Potency, µM (series often up to 28.7 µM), for the others: at the top dose activity change, negative = inhibition, usual class: inhibitors. 320,000 tested, 6.9% active. AID 504834, 2011; note: % is set by controls: 0 for no effect and ±100 for the full control effect
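Infected RBCs, 2% Hct / 0.05% parasitemia final; luciferase-reporter P. falciparum; cpd 96 h, 37 C, 5% CO2; luciferase detection reagent; luminescence.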
Sm TGR block: qHTS Assay for the Inhibitors of Schistosoma Mansoni Peroxiredoxins; Potency, µM (series often up to 114 µM), for the others: top-dose activity change, negative = inhibition, most hits filed as inhibitors; purified TGR, DTNB reduction, TNB absorbance 405 nm; 360,000 tested, 3% active; Schistosoma mansoni thioredoxin glutathione reductase (TGR), Q962Y6; note: % is set by controls: 0 for no effect and ±100 for the full control effect; nearly all actives have a fitted effect of over 60% in size
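Kinetic colorimetric format: TGR-catalysed, NADPH-driven DTNB reduction monitored via TNB absorbance. Enzyme dispensed at 20 nM; compound exposure 15 min at room temperature before reaction start.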
AmpC detergent: qHTS Inhibitors of AmpC Beta-Lactamase (assay with detergent); P00811; 370,000 tested, 0.041% active; AmpC hydrolysis of nitrocefin, absorbance 480 nm, 0.01% Triton; AID 485294, 2010; Potency, µM (doses to about 114 µM), without a hit: top-dose activity change, negative = inhibition, usual class: inhibitors;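 note: 0% = no-compound wells and -100% = no-enzyme wells; nearly all actives have a fitted effect of over 25% in size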
Target sequence (P00811 whole entry, looked up): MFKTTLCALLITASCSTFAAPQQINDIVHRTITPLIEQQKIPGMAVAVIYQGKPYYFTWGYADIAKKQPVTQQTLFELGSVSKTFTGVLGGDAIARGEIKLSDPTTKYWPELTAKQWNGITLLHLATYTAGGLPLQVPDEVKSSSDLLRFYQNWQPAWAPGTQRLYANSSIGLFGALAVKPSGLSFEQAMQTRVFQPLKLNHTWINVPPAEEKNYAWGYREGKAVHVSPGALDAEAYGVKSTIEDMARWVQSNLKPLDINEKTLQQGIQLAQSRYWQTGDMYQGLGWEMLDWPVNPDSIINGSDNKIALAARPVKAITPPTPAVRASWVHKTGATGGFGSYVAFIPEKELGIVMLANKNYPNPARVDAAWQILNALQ
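20 mM phosphate pH 7.0 + 0.01% (detergent screen) or 0.0001% Triton X-100; 5.3 nM AmpC reagent; cpd preinc 15 min RT; nitrocefin (800 uM stock) to start; A480 q20 s × 4 min; Activity was normalised to no-enzyme and no-compound control wells.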
SARS PLpro yeast: qHTS of Yeast-based Assay for SARS-CoV PLP; AID 485353, 2010; 330,000 tested, 0.19% active; S. cerevisiae expressing SARS-CoV PLpro, growth rescue; Potency, µM (series often up to 32.9 µM), for the others: top-dose activity, positive = growth rescue, most hits filed as activators; calls by dose curve; note: 0% is about no effect; nearly all actives have a fitted effect of over 55% in size
AmpC inh no detg: qHTS Inhibitors of AmpC Beta-Lactamase (assay without detergent). P00811. AmpC nitrocefin hydrolysis, absorbance 480 nm, 0.0001% Triton. Potency, µM (top dose mostly 57.1 µM), without a hit: at the highest dose activity change, negative = inhibition, most hits filed as inhibitors. 330,000 tested, 0.52% active. AID 485341, 2010;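 note: plate controls were no compound for no effect and no enzyme for full effect; nearly all actives have a fitted effect of over 20% in size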
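20 mM phosphate pH 7.0 + 0.01% (detergent screen) or 0.0001% Triton X-100; 5.3 nM AmpC reagent; cpd preinc 15 min RT; nitrocefin (800 uM stock) to start; A480 q20 s × 4 min; Activity was normalised to no-enzyme and no-compound control wells.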
Pf growth 48h: Primary qHTS for delayed death inhibitors of the malarial parasite plastid, 48 hour incubation; P. falciparum luciferase growth in erythrocytes, 48 h; Potency, µM (highest dose often 28.7 µM), for inactives: at the highest dose activity change, negative = inhibition, actives largely listed as inhibitors; 310,000 tested, 5.9% active; AID 504832, 2011; note: % is set by controls: 0 for no effect and ±100 for the full control effect
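A one-generation exposure of luciferase-tagged malaria parasites in RPMI 1640/Albumax erythrocyte culture, 37 C and 5% CO2. Inhibition is inferred from decreased luminescence after adding detection reagent.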
* = called active by the depositor. Unless noted, calls come from the whole dose curve; as a rule, active = well fitted curve in the direction sought with a large enough effect; inconclusive = small, poorly fitted or top-dose-only effect, or another doubt; inactive = no such curve, though single readings can be large; an effect the other way counts as inactive or inconclusive. Potency is the fitted concentration of half-maximal effect.

Screening Cc1ccc2cc(C(c3nnnn3C3CCCC3)N(Cc3ccco3)Cc3cccs3)c(=O)[nH]c2c1 (stereo not given) returned Pf growth 96h inconclusive, Sm TGR block -29%, AmpC detergent -9%, SARS PLpro yeast 3% and AmpC inh no detg inconclusive.
`CCCCCC(=O)Nc1nc(C)c(-c2csc(Nc3cc(Cl)ccc3C)n2)s1` gave Pf growth 96h inconclusive, Sm TGR block -25%, AmpC detergent inconclusive, SARS PLpro yeast 1%, AmpC inh no detg -33% and Pf growth 48h inconclusive.
For CC1(C)Cc2c(c(-c3ccco3)nc3sc4c(NCCN5CCOCC5)ncnc4c23)CO1 the results were Pf growth 96h inconclusive, Sm TGR block 40µM*, AmpC detergent -10%, SARS PLpro yeast 21%, AmpC inh no detg 47% and Pf growth 48h 8.3µM*.
Screening CN1c2ccccc2C(C)(C)C12C=Nc1c(ccc3ccccc13)O2 (stereo not given) returned Pf growth 96h inconclusive, Sm TGR block 20µM*, AmpC detergent inconclusive, SARS PLpro yeast -9%, AmpC inh no detg 25µM* and Pf growth 48h inconclusive.
`Cc1cc(C)n(CC(=O)NC2C(=O)N3C(C(=O)O)=C(CSc4nnc(C)s4)CSC23)n1` (stereo not given) gave Pf growth 96h 8%, Sm TGR block 25µM*, AmpC detergent 0%, SARS PLpro yeast -3%, AmpC inh no detg -5% and Pf growth 48h 11%.
For N#CC1=C(N)SC(N)=C(C#N)C1c1ccoc1 the results were Pf growth 96h 3%, Sm TGR block 5µM*, AmpC detergent inconclusive, SARS PLpro yeast 1%, AmpC inh no detg -23% and Pf growth 48h 12%.
`O=C(NC1CC(=O)N(c2ccc3c(c2)OCCO3)C1)c1c(F)cccc1Cl` (stereo not given) gave Sm TGR block -5% and AmpC detergent -4%.
`COc1ccc(-c2c(-c3ccsc3)oc(=O)c3cc(OC)c(OC)cc23)cn1` gave SARS PLpro yeast 11% and AmpC inh no detg -13%.
`Cc1nc2ccc(NC(=O)c3cccc(S(=O)(=O)N(C)c4ccccc4)c3)cc2s1` gave Pf growth 96h 8.3µM*, Sm TGR block 0%, AmpC detergent -6%, SARS PLpro yeast 4%, AmpC inh no detg -3% and Pf growth 48h inconclusive.
Screening Cc1cc(N2CCN(C(=O)c3ccco3)CC2)n2nc(-c3cccc(Cl)c3)cc2n1 returned Pf growth 96h 5%, Sm TGR block -33%, AmpC detergent inconclusive, SARS PLpro yeast -4%, AmpC inh no detg -3% and Pf growth 48h 9.3µM*.
`CCOc1ccc(C2C(C(=O)OC)=CN(C(C)c3ccccc3)C=C2C(=O)OC)cc1` (stereo not given) gave Pf growth 96h 0%, Sm TGR block -32%, AmpC detergent -1%, SARS PLpro yeast -4%, AmpC inh no detg 36% and Pf growth 48h inconclusive.
CCOC(=O)c1c(NC(=O)CC)sc(C(=O)N2CCCCC2)c1C was read as Pf growth 96h 13µM*, Sm TGR block -1%, AmpC detergent -1%, SARS PLpro yeast 1% and AmpC inh no detg 22%.
`S=C(Nc1ccc(Oc2ccccc2)cc1)NC1CCCCCC1` gave Pf growth 96h 17%, Sm TGR block -1%, AmpC detergent 0%, SARS PLpro yeast -59%, AmpC inh no detg -27% and Pf growth 48h -2%.
COC1=C(Nc2ccc(O)cc2)C(=O)c2ccccc2C1=O was read as Pf growth 96h 12µM*, Sm TGR block inconclusive, AmpC detergent -10%, SARS PLpro yeast -7%, AmpC inh no detg -17% and Pf growth 48h inconclusive.
`COc1ccccc1OCCCCN1CCN(C(c2ccccc2)c2ccccc2)CC1` gave Pf growth 96h 12µM*, Sm TGR block -24%, AmpC detergent 1%, SARS PLpro yeast -4%, AmpC inh no detg 142% and Pf growth 48h inconclusive.
`Cc1cc(NCCOCCO)n2c(nc3ccccc32)c1C#N` gave Pf growth 96h 1.9µM*, Sm TGR block 0%, AmpC detergent -10%, SARS PLpro yeast 1%, AmpC inh no detg 8% and Pf growth 48h inconclusive.
Screening Cc1ccc(OCc2nc3c4c(ncn3n2)-c2ccccc2CC42CCCC2)cc1 returned Pf growth 96h 15µM*, Sm TGR block -14%, AmpC detergent inconclusive, SARS PLpro yeast 4%, AmpC inh no detg -27% and Pf growth 48h inconclusive.
For Cc1ccc(NC(=O)C[n+]2ccccc2)cc1C the results were Pf growth 96h 9.3µM*, Sm TGR block -16%, AmpC detergent -6%, SARS PLpro yeast 17%, AmpC inh no detg 0% and Pf growth 48h 14%.
`CC(C)CN(C(=O)COC(=O)C12CC3CC(CC(C3)C1)C2)c1c(N)n(Cc2ccccc2)c(=O)[nH]c1=O` gave Pf growth 96h 0.13µM*, Sm TGR block -1%, AmpC detergent 5%, SARS PLpro yeast -5%, AmpC inh no detg -9% and Pf growth 48h 1.2µM*.
For Cc1ccc(C(c2sc3ncnn3c2O)N2CCC(C)CC2)cc1 (stereo not given) the results were Pf growth 96h 5.9µM*, Sm TGR block -18%, AmpC detergent -4%, SARS PLpro yeast -11%, AmpC inh no detg 18% and Pf growth 48h inconclusive.
Screening CCn1c(/C=C/c2ccc(O)c(O)c2)nc2ccccc2c1=O returned Pf growth 96h inconclusive, Sm TGR block -36%, AmpC detergent -1%, SARS PLpro yeast 4%, AmpC inh no detg -50% and Pf growth 48h inconclusive.
For COc1ccccc1N(CC(=O)NC1CCCC1)S(=O)(=O)c1ccc(C)cc1 the results were Pf growth 96h 15%, Sm TGR block -17%, AmpC detergent -1%, SARS PLpro yeast -2%, AmpC inh no detg 29% and Pf growth 48h inconclusive.
For CC(=O)Nc1ccc(NC(=O)C(Cc2ccccc2)NS(=O)(=O)c2ccc3c(c2)oc(=O)n3C)cc1 (stereo not given) the results were Sm TGR block -12% and AmpC detergent inconclusive.
